# Compounds with a hit are over-represented: about 20% of the library has one in this group of screens.
# HCMV antiviral – qHTS Assay for inhibitors of the human cytomegalovirus (HCMV); 4.5% of 410,000 active; HFF cells, HCMV-luciferase reporter, 72 h; hits give low values; AID 1259415, 2018; activity change, negative = inhibition, % at 57.5 µM; in the data active = activity change below about -60%; inconclusive = no clear call, values can overlap the other calls; inactive = above about -39%; also: % is scaled to controls: 0 for no effect and ±100 for the full control effect
#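 Compounds were evaluated in HFFs infected with an HCMV luciferase reporter virus (MOI 1 PFU/cell). Luciferase in lysates collected 72 h post infection served as the replication measure.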
# Pf growth 48h – Primary qHTS for delayed death inhibitors of the malarial parasite plastid, 48 hour incubation; P. falciparum luciferase growth in erythrocytes, 48 h; Potency, µM (highest dose often 28.7 µM), for the others: at the top dose activity change, negative = inhibition, hits mostly inhibitors; AID 504832, 2011; 5.9% of 310,000 active; also: potency is read from the fitted curve at half-maximal effect; % is scaled to controls: 0 for no effect and ±100 for the full control effect
#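 Parasite viability was followed by luminescence of a genomically integrated firefly luciferase. Cultures held 0.1% parasitemia at 2% hematocrit (final), incubated under 5% CO2 at 37 C.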
# Shiga toxin inh – A qHTS for Small Molecule Inhibitors of Shiga Toxin | Vero cells, Shiga toxin protein synthesis inhibition reporter | inhibition, % at 38.7 µM | 9.2% of 290,000 active | AID 2315, 2010; in the data active = inhibition mostly above about 28%, no sharp cut-off; inactive = mostly below about 43%; also: 0% is about no effect
# Pf growth 96h – Primary qHTS for delayed death inhibitors of the malarial parasite plastid, 96 hour incubation; P. falciparum luciferase reporter growth, 96 h; Potency, µM (highest dose often 28.7 µM), inactives show at the top dose activity change, negative = inhibition, usual class: inhibitors; 6.9% of 320,000 active; AID 504834, 2011; also: potency is read from the fitted curve at half-maximal effect; % is scaled to controls: 0 for no effect and ±100 for the full control effect
#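 Compounds incubated with erythrocytes infected by luciferase-expressing P. falciparum (2% hematocrit, 0.05% parasitemia final) for 96 hours, 37 C in 5% CO2. Growth inhibition scored as decreased luciferase luminescence.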
# Cycloheximide cs – Cycloheximide Counterscreen for Small Molecule Inhibitors of Shiga Toxin; cell reporter, cycloheximide protein synthesis inhibition counterscreen; max response, %; 12% of 300,000 active; in the data active = max response mostly above about 13%, no sharp cut-off; inactive = mostly below about 14%; also: read at 38.3 µM for the half of the compounds with a filed dose; 0% is about no effect
# * marks the source's active call; other numbers are inactive results; u = inconclusive; x = not tested or not shown; [ ] = remark or other dose. Unless noted, calls follow the shape of the dose curve; as a rule, active = well fitted inhibition curve with a large enough effect; inconclusive = small, poorly fitted or top-dose-only effect, or another doubt; inactive = no such curve, though single readings can be large or run the other way.
SMILES,HCMV antiviral,Pf growth 48h,Shiga toxin inh,Pf growth 96h,Cycloheximide cs
O=c1c2ccccc2nc2n1C(CSc1ccc(F)cc1)CS2 (centres undefined),-35,-19%[1.15 µM],-4,-17%,3
COC(=O)CSc1nnc(C)n1-c1ccc(C)cc1,-3,x,-1,25%,-2
CCCC(=O)Nc1ccc2oc(-c3cncc(Br)c3)nc2c1,38,15%,58*,u,48*
CN(C(=O)COC(=O)COc1ccc(Cl)cc1)C1CCCCC1,-8,4%,-11,-15%,-4
CC(=O)c1cnn(-c2ccc(Cl)c(Cl)c2Cl)c1C,6,-19%,1,-3%,-3
CC(=O)NNC(=S)NCCc1ccccc1,u,5%,5,-4%,5
COc1ccc(-c2cc(C(F)(F)F)nc(S(=O)(=O)CCCC(=O)Nc3cccc(O)c3)n2)cc1OC,-99*,u,-15,-4%,2
Cc1onc(-c2ccccc2Cl)c1C(=O)NC(=S)NCCc1ccccc1,-34,-20%,-5,33%,-3
COc1cccc(-c2nnc(NC(=O)C(C)C)o2)c1,17,3%,56,42%,9
COc1ccc(S(=O)(=O)NC2CCCCC2)cc1-n1cnnn1,11,0%,-4,2.6µM*,5
COc1ccc(NC(=O)c2ccc(Cc3ccc(C)cc3)o2)cc1,11,-22%,29,u,24*
CN(C)S(=O)(=O)N1CCC(n2nccc2NC(=O)CCCc2ccccc2)CC1,-22,u,20,5.2µM*,14
O=S(=O)(Nc1cccc(-c2ccc(N3CCCC3)nn2)c1)c1ccc(F)c(C(F)(F)F)c1,-1,x,x,x,x
O=C(CCC(=O)N1CCOc2ccc(Cl)cc21)NCCCN1CCOCC1,3,1%,-4,-2%,-1
Cc1ccc(N2CC(C)Cn3c2nc2c3c(=O)n(CC(=O)OCc3ccccc3)c(=O)n2C)cc1C (centres undefined),33,u,-4,10µM*,-2
Clc1ccc(-c2nc3ccccc3nc2-c2ccccc2)cc1,-5,8%,-7,2%,-4
CCOc1ccc(NC(=O)Nc2cnccn2)cc1,u,36%,59,-1%,16*
Cc1nn(-c2ccccc2)c(/N=C/c2ccc(O)cc2)c1-c1ccccc1,61,86%,45,31%,27*
COc1ccc2c(ccc[n+]2[O-])c1,-34,x,x,x,x
CCOCCc1nn2c(=O)cc(CSCC(=O)Nc3ccccc3)nc2s1,u,u,14,-20%,21*
COC(=O)N1c2ccccc2CCc2ccccc21,-19,7.4µM*,-5,36%,-2
Cn1c(C(=O)NCc2ccccc2)cc2oc3ccccc3c21,-89*,72%,85*,x,46*
CC(C)N(Cc1ccccc1)C(=O)CN1C(=O)COc2ccc(S(=O)(=O)N3CCCCCC3)cc21,-81*,0.83µM*,-3,6%,-4
Cc1ccc(OCCC(=O)N(CCC(C)C)c2c(N)n(Cc3ccccc3)c(=O)[nH]c2=O)cc1,x,10µM*,x,u,x
O=C(Nc1ccc2oc(-c3cccnc3)nc2c1)c1cccc(Br)c1,-10,x,x,x,x
SMILES,HCMV antiviral,Pf growth 48h,Shiga toxin inh,Pf growth 96h,Cycloheximide cs
CCC(CC)C(=O)NCCc1cc2ccc(C)cc2[nH]c1=O,-18,9%,-13,0%,-5
CCCCN(CC)C(=O)Nc1ccc2c(c1)N(C)C(=O)c1ccccc1S2,-8,x,x,x,x
S=C(Nc1ccccc1)N1N=CCC1c1ccccc1 (centres undefined),-5,43%,78*,x,26*
O=C1CC(c2nc(-c3ccc(Cl)cc3)no2)CN1c1ccc2c(c1)OCCO2 (centres undefined),2,x,x,x,x
OCCNCc1cccc(OCc2ccc(Cl)cc2)c1,-12,u,25,8%,7
COc1ccc(OC)c(/C=C/C(=O)Nc2ccc(OC)nc2)c1,5,-28%,2,-10%,7
Cc1ccc2nc(Nc3nc(CSc4nc5ccccc5s4)cc(=O)[nH]3)nc(C)c2c1,10,8%,-9,75%,-1
CCCOc1ccc2c(C)c(CC(=O)OC)c(=O)oc2c1,7,22%,52*,x,31*
CC1CCC(NC(=O)CN2C(=O)C3CC=CCC3C2=O)CC1 (centres undefined),-1,-17%,x,-7%,x
CCOc1ccc(C(=O)Nc2ccc(CN3CCOCC3)cc2)cc1Br,-32,-11%,8,6%,-2
